Measurements taken from article PMC7862700, “An all-to-all approach to the identification of sequence-specific readers for epigenetic DNA modifications on cytosine”.

Assays:
Test in all cases: DAPPL (digital affinity profiling via proximity ligation, sequencing); 10 mM Tris-HCl pH 7.5, 50 mM NaCl, 1 mM DTT, 4% glycerol, room temperature, 30 min; GST-TFs on glutathione beads, 16-mer random dsDNA library, 0.1% formaldehyde crosslink after washing; high values mean tight binding
Settings in all cases: protein: recombinant; tags: N-terminal GST; dsDNA, one strand shown
[1] = molecular target: T1, FLI1 (Homo sapiens, UniProt Q01543 1-452)
T1 sequence: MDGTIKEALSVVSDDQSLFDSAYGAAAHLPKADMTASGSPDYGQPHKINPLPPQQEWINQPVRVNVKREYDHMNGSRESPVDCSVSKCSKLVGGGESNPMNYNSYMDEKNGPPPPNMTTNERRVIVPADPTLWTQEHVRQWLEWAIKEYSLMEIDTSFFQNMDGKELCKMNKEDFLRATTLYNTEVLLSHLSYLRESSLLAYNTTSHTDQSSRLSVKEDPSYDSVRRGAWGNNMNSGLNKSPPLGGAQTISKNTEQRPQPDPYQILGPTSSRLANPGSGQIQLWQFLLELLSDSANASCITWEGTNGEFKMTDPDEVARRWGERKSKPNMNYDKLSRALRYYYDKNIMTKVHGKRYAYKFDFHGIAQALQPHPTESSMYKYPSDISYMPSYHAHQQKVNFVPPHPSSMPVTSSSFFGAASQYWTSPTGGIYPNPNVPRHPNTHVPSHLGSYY
How it was run: (§1)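 Human transcription factors were made in yeast as GST fusions, captured on glutathione beads and barcoded with DNA. With a tag-only sample included, the pool was incubated with 200 nmole of a random double-stranded 16-mer DNA library in Tris/NaCl/DTT/glycerol buffer at room temperature for 30 min, then crosslinked with 0.1% formaldehyde after washing, ligated by proximity, amplified and sequenced. For binding signal, each hexamer's read frequency for a factor is divided by its frequency for the tag-only sample.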

[2] = molecular target: T2, ELK1 (Homo sapiens, UniProt P19419 1-428)
T2 sequence: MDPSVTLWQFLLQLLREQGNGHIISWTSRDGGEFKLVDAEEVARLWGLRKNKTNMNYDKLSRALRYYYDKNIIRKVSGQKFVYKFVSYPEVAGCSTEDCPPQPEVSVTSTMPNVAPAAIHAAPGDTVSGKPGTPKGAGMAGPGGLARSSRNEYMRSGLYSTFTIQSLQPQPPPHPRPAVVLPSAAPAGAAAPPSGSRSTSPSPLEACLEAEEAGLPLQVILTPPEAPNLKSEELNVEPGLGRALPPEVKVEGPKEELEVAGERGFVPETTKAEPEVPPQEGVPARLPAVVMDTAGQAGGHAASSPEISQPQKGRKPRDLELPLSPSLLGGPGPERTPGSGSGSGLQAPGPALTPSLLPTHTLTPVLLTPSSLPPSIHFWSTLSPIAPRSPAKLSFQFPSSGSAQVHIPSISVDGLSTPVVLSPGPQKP
How it was run: as §1

[3] = molecular target: T3, GABPA (Homo sapiens, UniProt Q06546 1-454)
T3 sequence: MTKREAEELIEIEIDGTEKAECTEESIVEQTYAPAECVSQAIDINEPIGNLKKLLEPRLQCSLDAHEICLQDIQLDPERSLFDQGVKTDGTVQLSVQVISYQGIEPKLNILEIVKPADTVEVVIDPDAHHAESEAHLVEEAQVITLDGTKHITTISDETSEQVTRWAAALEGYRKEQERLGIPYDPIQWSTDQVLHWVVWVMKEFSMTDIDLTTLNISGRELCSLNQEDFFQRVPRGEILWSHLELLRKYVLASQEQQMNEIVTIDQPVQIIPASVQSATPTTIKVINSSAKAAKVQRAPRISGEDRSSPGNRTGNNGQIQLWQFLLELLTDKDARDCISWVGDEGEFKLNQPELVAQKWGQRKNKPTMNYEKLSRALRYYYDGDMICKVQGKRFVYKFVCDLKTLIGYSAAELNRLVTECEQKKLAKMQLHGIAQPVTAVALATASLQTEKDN
How it was run: as §1

[4] = molecular target: T4, ERG (Homo sapiens, UniProt P11308 1-479)
T4 sequence: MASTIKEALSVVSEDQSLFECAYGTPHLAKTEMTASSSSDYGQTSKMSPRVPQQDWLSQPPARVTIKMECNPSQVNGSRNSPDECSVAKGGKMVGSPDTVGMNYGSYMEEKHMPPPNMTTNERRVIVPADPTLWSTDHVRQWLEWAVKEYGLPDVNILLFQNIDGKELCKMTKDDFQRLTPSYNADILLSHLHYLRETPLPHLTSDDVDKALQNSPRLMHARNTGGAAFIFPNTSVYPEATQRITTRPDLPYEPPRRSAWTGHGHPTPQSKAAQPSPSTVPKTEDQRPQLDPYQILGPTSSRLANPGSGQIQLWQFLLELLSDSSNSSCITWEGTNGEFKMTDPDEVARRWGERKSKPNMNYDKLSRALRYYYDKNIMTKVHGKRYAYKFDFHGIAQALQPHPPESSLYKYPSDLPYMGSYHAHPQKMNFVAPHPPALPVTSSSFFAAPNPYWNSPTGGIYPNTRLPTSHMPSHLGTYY
How it was run: as §1

[5] = molecular target: ELF1 (Homo sapiens, UniProt P32519 1-619)
How it was run: as §1

[6] = molecular target: T5, EHF (Homo sapiens, UniProt Q9NZC4 1-300)
T5 sequence: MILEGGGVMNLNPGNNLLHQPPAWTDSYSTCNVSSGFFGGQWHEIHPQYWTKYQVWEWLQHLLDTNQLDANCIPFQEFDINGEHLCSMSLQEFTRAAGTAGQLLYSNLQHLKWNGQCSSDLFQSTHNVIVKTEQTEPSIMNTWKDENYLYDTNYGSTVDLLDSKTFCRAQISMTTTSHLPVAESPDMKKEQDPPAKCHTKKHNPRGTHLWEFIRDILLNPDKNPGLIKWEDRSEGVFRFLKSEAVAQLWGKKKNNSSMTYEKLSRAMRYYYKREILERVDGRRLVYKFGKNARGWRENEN
How it was run: as §1

[7] = molecular target: SPI1 (Homo sapiens, UniProt P17947 1-270)
How it was run: as §1

[8] = molecular target: SPIB (Homo sapiens, UniProt Q01892 1-262)
How it was run: as §1

[9] = molecular target: T6, ELK3 (Homo sapiens, UniProt P41970 1-407)
T6 sequence: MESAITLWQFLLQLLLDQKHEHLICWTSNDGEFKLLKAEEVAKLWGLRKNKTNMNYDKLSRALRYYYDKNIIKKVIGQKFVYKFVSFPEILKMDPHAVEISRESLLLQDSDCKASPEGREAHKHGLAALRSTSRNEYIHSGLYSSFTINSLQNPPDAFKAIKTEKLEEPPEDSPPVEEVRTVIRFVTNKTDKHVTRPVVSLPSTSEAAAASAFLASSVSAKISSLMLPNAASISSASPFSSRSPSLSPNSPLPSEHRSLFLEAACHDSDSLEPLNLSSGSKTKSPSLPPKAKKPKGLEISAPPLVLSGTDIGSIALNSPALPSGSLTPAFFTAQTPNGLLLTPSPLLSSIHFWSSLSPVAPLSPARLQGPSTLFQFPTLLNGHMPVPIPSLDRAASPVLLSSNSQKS
How it was run: as §1

ELF1, sequence (P32519 whole entry): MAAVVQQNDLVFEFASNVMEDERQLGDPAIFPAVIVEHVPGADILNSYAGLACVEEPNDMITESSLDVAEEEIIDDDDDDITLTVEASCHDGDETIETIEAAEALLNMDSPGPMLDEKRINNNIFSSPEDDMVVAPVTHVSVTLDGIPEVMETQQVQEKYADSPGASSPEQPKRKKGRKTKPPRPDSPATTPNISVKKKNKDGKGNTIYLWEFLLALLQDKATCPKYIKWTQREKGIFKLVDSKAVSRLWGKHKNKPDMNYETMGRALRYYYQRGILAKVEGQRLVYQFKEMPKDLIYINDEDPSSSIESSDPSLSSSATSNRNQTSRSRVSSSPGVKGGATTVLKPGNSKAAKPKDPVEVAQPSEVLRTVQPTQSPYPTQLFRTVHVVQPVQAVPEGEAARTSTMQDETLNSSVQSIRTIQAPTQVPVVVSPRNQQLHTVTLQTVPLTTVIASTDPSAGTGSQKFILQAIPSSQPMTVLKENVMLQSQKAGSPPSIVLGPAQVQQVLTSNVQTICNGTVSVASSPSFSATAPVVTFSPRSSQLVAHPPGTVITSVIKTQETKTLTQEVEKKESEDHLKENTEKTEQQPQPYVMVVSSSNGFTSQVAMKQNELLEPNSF
SPIB, sequence (Q01892 whole entry): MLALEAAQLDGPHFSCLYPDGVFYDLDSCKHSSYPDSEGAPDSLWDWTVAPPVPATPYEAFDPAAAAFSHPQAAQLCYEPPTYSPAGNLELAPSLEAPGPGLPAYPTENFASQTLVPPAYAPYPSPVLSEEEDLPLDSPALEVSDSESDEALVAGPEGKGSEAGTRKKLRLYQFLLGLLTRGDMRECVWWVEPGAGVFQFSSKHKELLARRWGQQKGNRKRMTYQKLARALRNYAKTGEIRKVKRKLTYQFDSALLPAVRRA

ATTGAC
binding signal [1]: 1.18 fold enrichment (6-mer frequency, TF over GST control)
binding signal [2]: 1.21 fold enrichment (6-mer frequency, TF over GST control)
binding signal [3]: 1.22 fold enrichment (6-mer frequency, TF over GST control)
binding signal [4]: 1.19 fold enrichment (6-mer frequency, TF over GST control)
binding signal [5]: 1.19 fold enrichment (6-mer frequency, TF over GST control)
binding signal [6]: 1.22 fold enrichment (6-mer frequency, TF over GST control)
binding signal [7]: 1.14 fold enrichment (6-mer frequency, TF over GST control)
binding signal [8]: 1.2 fold enrichment (6-mer frequency, TF over GST control)
binding signal [9]: 1.16 fold enrichment (6-mer frequency, TF over GST control)
